Screening results (PubChem)
HT1080-NT tox: qHTS for induction of synthetic lethality in tumor cells producing 2HG: qHTS for the HT-1080-NT fibrosarcoma cell line; hit rate 1.6% among 360,000; HT-1080-NT fibrosarcoma viability, CellTiter-Glo ATP luminescence, 48 h; Potency, µM (doses to about 46.1 µM), without a hit: at the top dose activity, negative = less viability, hits mostly cytotoxic;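 note: NT is the 2HG producing partner of a matched IDH1 knockdown line; potency is the fitted concentration of half-maximal effect; 0% = DMSO-treated cells and -100% = media-only wells without cells; nearly all actives have a fitted effect of over 55% in size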
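Compounds were tested in concentration-response format on HT-1080-NT cells for 48 hours at 37 degrees C. Cell viability came from CellTiter-Glo luminescence; curves were classified by r2, response magnitude and activity.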
TDP1 cell noCPT: qHTS for Inhibitors of human tyrosyl-DNA phosphodiesterase 1 (TDP1): qHTS in cells in absence of CPT; AID 686978, 2013; Potency, µM (doses to about 46.2 µM), inactives show at the highest dose activity change, negative = growth inhibition, actives largely listed as inhibitors; hit rate 15% among 420,000; DT40 Tdp1-/- hTDP1 cells, no CPT, ATP luminescence, 48 h; note: potency is the fitted concentration of half-maximal effect; nearly all actives have a fitted effect of over 55% in size
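Readout: luminescence from CellTiter-Glo after 30 min in the dark at RT. Cells: DT40 Tdp1-/- with stable hTDP1, 400/well. Exposure: compounds alone, ≥48 hr, 37 °C.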
TDP1 cell CPT: qHTS for Inhibitors of human tyrosyl-DNA phosphodiesterase 1 (TDP1): qHTS in cells in presence of CPT; Potency, µM (highest dose often 46.2 µM), for inactives: top-dose activity change, negative = growth inhibition, most hits filed as inhibitors; chicken DT40 Tdp1-/-;hTDP1 cells + 20 nM CPT, ATP luminescence, 48 h; hit rate 12% among 420,000; note: potency is the fitted concentration of half-maximal effect; nearly all actives have a fitted effect of over 55% in size
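Cell growth measured by CellTiter-Glo luminescence after a minimum 48 h, 37 C compound exposure with 20 nM CPT in Tdp1-knockout DT40 cells stably expressing hTDP1, seeded 400/well; qHTS titration format.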
IL-1B inflam inh: qHTS for Inhibitors of Inflammasome Signaling: IL-1-beta AlphaLISA Primary Screen | hit rate 4.7% among 360,000 | activity change, % at 57.5 µM | THP-1 LPS/ATP IL-1B secretion, AlphaLISA, 16 h; stronger effect = lower value; in the data active = activity change below about -50%; inconclusive = mostly about -30% to -49%
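THP-1 cells pretreated 1 hr with compounds (up to 57.5 uM final), then stimulated with LPS (250 ng/mL final) plus ATP (1.25 mM final); secreted IL-1B measured by AlphaLISA after 16 hr, decreased signal indicating inhibition.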
HT1080 IDH1KD tx: qHTS for induction of synthetic lethality in tumor cells producing 2HG: qHTS for the HT-1080-IDH1KD cell line | AID 686971, 2013 | Potency, µM (highest dose often 46.1 µM), for the others: top-dose activity, negative = toxicity, hits mostly cytotoxic | hit rate 2% among 360,000 | HT-1080 IDH1 knockdown viability, ATP luminescence, 48 h;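 note: potency is the fitted concentration of half-maximal effect; 0% = DMSO wells and -100% = cell-free medium wells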
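Knockdown cells (IDH1KD HT-1080) received compounds 2 h after plating at 750 cells/well and were kept 48 h at 37 °C in 5% FBS RPMI. A CellTiter-Glo luminescence read gave % activity for curve fitting.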
* = called active by the depositor; ? = inconclusive; / = no result shown; ! = a repeat was not active; [ ] = another dose, or the depositor's remark. Only some compounds are listed: those with a hit (about 19% of all), similar ones and a draw of the others. Unless noted, calls come from the whole dose curve; as a rule, active = well fitted curve in the direction sought with a large enough effect; inconclusive = small, poorly fitted or top-dose-only effect, or another doubt; inactive = no such curve, though single readings can be large; an effect the other way counts as inactive or inconclusive. Unless noted, % is set by controls: 0 for no effect and ±100 for the full control effect.

SMILES	HT1080-NT tox	TDP1 cell noCPT	TDP1 cell CPT	IL-1B inflam inh	HT1080 IDH1KD tx
COC(=O)c1ccc(C(=O)OC)c(NC(=O)c2c(-c3ccccc3)c(-c3ccccc3)nn(C)c2=O)c1	/	15µM*	?	/	/
Cc1cc(OCC(=O)N(Cc2ccc(N(C)C)cc2)CC2CCCO2)ccc1Cl (configuration not stated)	/	-100%	23µM*	/	/
O=c1c2c(-c3cccs3)csc2ncn1-c1ccccc1	-17%	?	-28%	-2	-6%
CCN(CC)c1ccc2cc(-c3nc(-c4cc5ccccc5oc4=O)cs3)c(=O)oc2c1	0%	-8%	-2%	8	5%
CC(C)(C)C(C(=O)NC1CCCC1)N1CCN(c2ncccc2C#N)CC1 (configuration not stated)	0%	?	16µM*	3	5%
Cc1ccc(Cc2ccc(C(=O)NNC(N)=S)o2)cc1	-2%	-2%	-13%	24	-2%
COC(=O)COc1ccc(NS(=O)(=O)c2cccc([N+](=O)[O-])c2)cc1	-4%	3%	2%	-152*	-15%
COc1ccc(C2C(C(=O)Nc3ccc(C)cc3C)=C(C)Nc3nc4ccccc4n32)c(OC)c1 (configuration not stated)	/	?	-16%	/	/
CCOc1ccc(NC(=O)c2nc(S(=O)(=O)Cc3ccc(C)cc3)ncc2Cl)cc1	/	0.63µM*	0.79µM*	/	/
O=C(CCS(=O)(=O)c1ccccc1)Nc1ccccc1F	-3%	27%	-5%	10	-2%
Cc1cc(Cl)c2oc(C(=O)N(C)CCCCN3CCOCC3)c(C)c2c1	?	?	-19%	-7	?
C/C(=N\NC(=O)C(=O)Nc1cccc(Cl)c1)c1ccncc1	11%	7.3µM*	12µM*	-2	29%
COc1cc2nc(N3CCCN(C)CC3)nc(N(C)C)c2cc1OC	-22%	18µM*	?	/	-17%
Cc1nc(Cl)sc1C(=O)Nc1cccc2ccccc12	-1%	?	?	-27	2%
COc1ccccc1OCC(=O)Nc1ccncc1	6%	?	-23%	16	2%
COCCn1ccc2c(OCC(=O)Nc3cc(OC)ccc3OC)cccc2c1=O	0%	15µM*	?	-10	-2%
O=C(CCNC(=O)c1ccccc1Cl)Nc1nc(-c2ccccc2Cl)cs1	-25%	18µM*	?	-24	-30%
CCOC(=O)c1cc[nH]c1CC(=O)NC	0%	11%	1%	17	0%
CCCC(=O)Nc1ccc(C(=O)Nc2nnc(COCC)s2)cc1	-3%	-7%	-5%	27	-8%
COc1ccc(-c2[nH]c(-c3ccc(O)cc3)nc2-c2ccccc2)cc1	/	?	15µM*	/	/
COc1ccc(NC(=O)C2CCC(CNS(=O)(=O)c3ccc(Br)s3)CC2)cc1OC (configuration not stated)	/	-16%	3%	/	/
CCCCn1c(N)c(N(CC(C)C)C(=O)CC(NC(=O)c2ccccc2Cl)c2ccccc2)c(=O)[nH]c1=O (configuration not stated)	0%	-36%	-17%	-30	0%
Cn1c(CCNC(=O)c2ccccc2F)nnc1SCC(=O)Nc1ccccc1F	18%	-22%	-13%	7	20%
COc1ccc(C(C)(NC(C)=O)c2nc(/C=C/c3ccccc3)cs2)cc1 (configuration not stated)	?	?	?	-1	-26%
Cc1ccc(NC(=O)c2nnn(-c3ccc4c(c3)OCCO4)c2N)cc1	-21%	?	?	-90*	-21%
SMILES	HT1080-NT tox	TDP1 cell noCPT	TDP1 cell CPT	IL-1B inflam inh	HT1080 IDH1KD tx
CCNc1oc(-c2ccccc2F)nc1S(=O)(=O)c1ccccc1	-1%	-10%	2%	-21	-5%
CCOc1ccc(NC(=O)c2c(OC)cccc2OC)cc1	-11%	-3%	-2%	42	-3%
Fc1ccc(-c2nc3ccc(Br)cn3c2Cc2cccc(F)c2)cc1	-26%	?	-30%	36	-24%
Cc1cc(C(=O)N2CCOc3ccc(CN4CCC(Oc5cccnc5)CC4)cc3C2)c(C)o1	/	?	-2%[9.04 µM]	/	/
CCCn1nc(NC(=O)c2cccs2)c2cc3cc(OC)ccc3nc21	0%	12µM*	13µM*	-18	-1%
COc1ccc(OC)c(CCNC(=O)CCCn2c(=O)c3cccn3c3ccc(F)cc32)c1	/	9.2µM*	18µM*	/	/
COc1ccc2cc(C(=O)C3CCCN(C(=O)c4csnn4)C3)ccc2c1 (configuration not stated)	15%	?	-20%	-1	12%
CC(C)(C)OC(=O)CNC(=O)c1nc[nH]c1C(=O)N1CCN(C(=O)OC(C)(C)C)CC1	2%	-1%	0%	8	-5%
Cc1csc(-c2coc3cc(O)cc(C)c3c2=O)n1	?	?	16µM*	20	?
CCN(CC)CCOc1ccc(Cc2ccccc2)cc1	/	21µM*!	24µM*!	/	/
COCc1c(C(=O)N2CCN(C)CC2)cnn1-c1ncc2c(n1)-c1ccccc1CCC2	/	-15%	7%[9.04 µM]	/	/
COc1cccc2c1OCC(C(=O)O)C2 (configuration not stated)	11%	-1%	13%	21	?
CCOc1ccccc1N(C)C(=O)c1cc2c(=O)n(CC)c3ccccc3c2s1	-2%	21µM*	21µM*	-68*	-2%
S=c1[nH]nc(C2CCCCC2)n1/N=C/c1cccc(Cl)c1Cl	28%	23µM*	?	-61*	-1%
O=C(NC1CCCC1)c1nc(-c2c(F)cccc2F)oc1-c1ccccc1	-8%	?	?	-4	-23%
COc1cccc(C2C(C(=O)Nc3ccccc3OC)=C(C)Nc3nc(-c4ccco4)nn32)c1 (configuration not stated)	/	18µM*	?	/	/
